Reference: PubChem BioAssay (NCATS)
Records with an inconclusive call do not appear. Calls of active or inactive are those of the source. Unless noted, the call rests on the fitted dose curve; in most records, active means well fitted curve in either direction with a large enough effect (not every such curve was filed as active); inconclusive means small, poorly fitted or top-dose-only effect, or another doubt; inactive means flat fitted curve, though single readings scatter.

What was measured:
[1] = molecular target: Lysosomal acid glucosylceramidase (Homo sapiens) (UniProt P04062); test: Glucocerebrosidase-p2 (AID 348; in the data active means potency below about 10 µM; further: potency means the concentration at half of the fitted maximal effect); settings: purified GBA, blue fluorogenic substrate, 40 min
Sequence of Lysosomal acid glucosylceramidase (Homo sapiens) (P04062 whole entry, looked up): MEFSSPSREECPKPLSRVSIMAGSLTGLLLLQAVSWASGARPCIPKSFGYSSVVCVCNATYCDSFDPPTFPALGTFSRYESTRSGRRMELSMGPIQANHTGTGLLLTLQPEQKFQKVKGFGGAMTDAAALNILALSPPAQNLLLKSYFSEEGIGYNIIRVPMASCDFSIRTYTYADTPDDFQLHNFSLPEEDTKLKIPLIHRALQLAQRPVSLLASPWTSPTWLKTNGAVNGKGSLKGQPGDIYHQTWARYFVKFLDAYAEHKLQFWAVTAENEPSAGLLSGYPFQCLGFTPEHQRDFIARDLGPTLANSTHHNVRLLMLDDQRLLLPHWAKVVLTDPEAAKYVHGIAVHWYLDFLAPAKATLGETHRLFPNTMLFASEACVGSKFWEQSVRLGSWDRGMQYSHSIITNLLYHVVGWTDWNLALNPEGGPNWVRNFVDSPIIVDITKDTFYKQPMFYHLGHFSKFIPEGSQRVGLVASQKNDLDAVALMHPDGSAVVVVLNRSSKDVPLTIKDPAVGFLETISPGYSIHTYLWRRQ
How it was run: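 Compounds titrated from 0.6 nM upwards against 0.2 nM enzyme in pH 5.9 citric acid/KH2PO4, taurocholate, tween-20; blue fluorogenic substrate 80 uM, 40 min room temperature, stopped and read Ex 365/Em 440 for AC50.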

[2] = AP1 Signaling Pathway (AID 357); settings: ME-180 AP-1-bla reporter, EGF-induced, beta-lactamase ratio, 5 h; at 7.69 µM (top of the series) unless noted;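 further: ME-180 reporter cells stimulated with EGF at its EC50 level; on the % scale 0 is the no-effect control and ±100 the full control effect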
How it was run: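 Beta-lactamase reporter under AP-1 response element, ME-180 background. Stimulus: EC50 EGF. Compound exposure 5 h, 37 °C. Detection: CCF4, 2.5 h RT, 460/530 nm. Values: AC50 from titration.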

[3] = NFAT Signaling Pathway (AID 444); settings: Jurkat NFAT-bla M1, carbachol, beta-lactamase ratio, 5 h; at 7.69 µM (top of the series) unless noted;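 further: carbachol stimulus at about its EC50 of 1 µM final; on the % scale 0 is the no-effect control and ±100 the full control effect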
How it was run: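 Jurkat cells with NFAT-driven β-lactamase reporter and co-expressed M1 receptor, stimulated with carbachol (final 1 uM, ~EC50), compound titration, 5 h at 37 °C. CCF4 loaded 1 h at RT; 460/530 nm ratio gave %activity and AC50.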

[4] = Stat Signaling Pathway (AID 446); settings: ME-180 SIE beta-lactamase reporter, IL-6 stimulated, 5 h; at 7.69 µM (top of the series) unless noted;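 further: ME-180 cervical cancer cells given 40 pM IL-6 alongside compound; SIE-controlled beta-lactamase reporter measured as 460/530 nm FRET emission ratio; on the % scale 0 is the no-effect control and ±100 the full control effect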
How it was run: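 Reporter line: ME-180 cervical carcinoma, SIE-beta-lactamase. Treatment: compound with 40 pM IL-6, 5 hrs, 37 C, in low-serum OPTI-MEM with 10 mM HEPES pH 7.3. Detection: 460/530 nm fluorescence.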

[5] = molecular target: Glucocorticoid receptor (Homo sapiens) (UniProt P04150); test: GR-GFP Redistribution (AID 450;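 active means compounds whose dose series gives a full or clear partial fitted curve of increased nuclear translocation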; further: potency means the concentration at half of the fitted maximal effect); settings: U2OS GR-GFP nuclear translocation, laser cytometry, 2 h
Sequence of Glucocorticoid receptor (Homo sapiens) (P04150 whole entry, looked up, the tested form may be a part): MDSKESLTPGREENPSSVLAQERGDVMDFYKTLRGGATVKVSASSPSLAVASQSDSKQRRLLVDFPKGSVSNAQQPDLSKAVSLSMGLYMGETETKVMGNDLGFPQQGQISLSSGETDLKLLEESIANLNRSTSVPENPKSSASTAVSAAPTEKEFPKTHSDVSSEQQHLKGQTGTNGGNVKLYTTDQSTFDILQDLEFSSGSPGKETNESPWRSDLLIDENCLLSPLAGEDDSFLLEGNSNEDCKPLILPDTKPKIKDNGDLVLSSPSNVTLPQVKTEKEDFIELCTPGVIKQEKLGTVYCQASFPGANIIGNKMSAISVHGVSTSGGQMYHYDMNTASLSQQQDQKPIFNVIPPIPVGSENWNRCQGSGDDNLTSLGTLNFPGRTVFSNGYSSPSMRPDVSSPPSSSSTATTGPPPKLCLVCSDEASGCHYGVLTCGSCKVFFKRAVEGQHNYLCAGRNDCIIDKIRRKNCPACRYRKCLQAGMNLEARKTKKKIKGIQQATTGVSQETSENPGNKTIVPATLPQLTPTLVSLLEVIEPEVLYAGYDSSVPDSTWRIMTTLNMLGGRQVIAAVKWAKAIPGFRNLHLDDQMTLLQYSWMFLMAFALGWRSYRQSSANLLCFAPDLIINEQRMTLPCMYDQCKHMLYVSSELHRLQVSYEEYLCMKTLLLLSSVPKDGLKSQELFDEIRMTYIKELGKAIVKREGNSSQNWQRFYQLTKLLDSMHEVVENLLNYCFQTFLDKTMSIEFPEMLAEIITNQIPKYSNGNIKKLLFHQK

[6] = molecular target: Glucocorticoid receptor (Homo sapiens) (UniProt P04150); test: GR-EFC Redistribution (AID 451; calls by dose curve; further: potency means the concentration at half of the fitted maximal effect); settings: CHO-K1 GR-EFC translocation, beta-gal luminescence, 2 h
How it was run: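 CHO-K1 cells expressing nuclear EA and GR-ED fragments of b-gal; compounds titrated up to 46 uM final, 2 h at 37 C. GR nuclear translocation read as complemented b-gal luminescence after 1 h RT detection.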

[7] = molecular target: Mitogen-activated protein kinase 10 (Mus musculus) (UniProt Q61831); test: JNK3 AlphaScreen Assay (AID 530); settings: JNK3 lysate, c-Jun phosphorylation; series mostly up to 11.4 µM;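 further: kinase came from lysate of stimulated human HepG2 cells; signal reports phosphorylation of biotinylated GST-cJun 1-79 at Ser73 with 10 µM ATP; on the % scale 0 is the no-effect control and ±100 the full control effect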
How it was run: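 Pre-activated (IL-1β/TNFα) JNK3 in HepG2 lysates phosphorylates biotin-GST-cJun(1-79), 10 uM ATP; anti-phospho-cJun(Ser73) AlphaScreen read at room temperature, pH 7.6 Tris buffer. Compounds pre-incubated 15 min as titrations.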

[8] = molecular target: 3',5'-cyclic-AMP phosphodiesterase 4B (Homo sapiens) (UniProt Q07343); test: qHTS Assay for Inhibitors of PDE-IV (AID 607; active means well fitted activation curve with a large enough effect in the main read-out, with a control signal flat, not every such curve was filed as active; further: % of control where 0% means no effect); settings: HEK293 ACTOne CNG channel cells, membrane potential fluorescence; series mostly up to 22.9 µM
Sequence of 3',5'-cyclic-AMP phosphodiesterase 4B (Homo sapiens) (Q07343 whole entry, looked up): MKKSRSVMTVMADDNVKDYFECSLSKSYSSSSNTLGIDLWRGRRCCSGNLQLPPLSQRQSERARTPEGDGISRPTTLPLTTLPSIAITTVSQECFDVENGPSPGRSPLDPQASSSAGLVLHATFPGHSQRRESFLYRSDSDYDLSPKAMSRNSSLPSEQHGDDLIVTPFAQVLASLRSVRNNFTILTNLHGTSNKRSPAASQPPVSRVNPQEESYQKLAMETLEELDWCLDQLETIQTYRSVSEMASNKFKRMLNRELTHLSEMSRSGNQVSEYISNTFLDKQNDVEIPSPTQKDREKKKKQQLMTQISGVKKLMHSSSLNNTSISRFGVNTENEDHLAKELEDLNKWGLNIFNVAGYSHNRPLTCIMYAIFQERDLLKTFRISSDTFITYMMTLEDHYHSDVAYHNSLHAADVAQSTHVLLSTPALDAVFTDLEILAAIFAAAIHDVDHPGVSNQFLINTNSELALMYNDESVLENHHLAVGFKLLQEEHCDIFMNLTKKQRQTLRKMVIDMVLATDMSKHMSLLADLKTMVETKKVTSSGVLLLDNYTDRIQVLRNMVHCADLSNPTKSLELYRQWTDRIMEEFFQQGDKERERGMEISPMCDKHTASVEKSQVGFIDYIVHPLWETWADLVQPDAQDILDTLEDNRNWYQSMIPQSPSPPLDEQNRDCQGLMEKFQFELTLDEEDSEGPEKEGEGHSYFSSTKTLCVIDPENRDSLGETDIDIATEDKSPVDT
How it was run: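 Cell-based read-out of cAMP via a modified cyclic nucleotide-gated channel and membrane potential dye (535/590 nm) in HEK293 cells expressing PDE4 endogenously. Compounds tested up to 22.9 uM final; 100 uM RO 20-1724 reference.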

[9] = molecular target: Cytochrome P450 2C9 (Homo sapiens) (UniProt P11712); test: qHTS Assay for Inhibitors and Substrates of Cytochrome P450 2C9 (AID 883; active means well fitted curve in the direction sought with a large enough effect; an effect the other way counts as inactive or inconclusive; further: nearly all actives have a fitted effect of over 60% in size; further: potency means the concentration at half of the fitted maximal effect); settings: recombinant CYP2C9, luciferin-H luminescence, 60 min; series mostly up to 11.4 µM
Sequence of Cytochrome P450 2C9 (Homo sapiens) (P11712 whole entry, looked up): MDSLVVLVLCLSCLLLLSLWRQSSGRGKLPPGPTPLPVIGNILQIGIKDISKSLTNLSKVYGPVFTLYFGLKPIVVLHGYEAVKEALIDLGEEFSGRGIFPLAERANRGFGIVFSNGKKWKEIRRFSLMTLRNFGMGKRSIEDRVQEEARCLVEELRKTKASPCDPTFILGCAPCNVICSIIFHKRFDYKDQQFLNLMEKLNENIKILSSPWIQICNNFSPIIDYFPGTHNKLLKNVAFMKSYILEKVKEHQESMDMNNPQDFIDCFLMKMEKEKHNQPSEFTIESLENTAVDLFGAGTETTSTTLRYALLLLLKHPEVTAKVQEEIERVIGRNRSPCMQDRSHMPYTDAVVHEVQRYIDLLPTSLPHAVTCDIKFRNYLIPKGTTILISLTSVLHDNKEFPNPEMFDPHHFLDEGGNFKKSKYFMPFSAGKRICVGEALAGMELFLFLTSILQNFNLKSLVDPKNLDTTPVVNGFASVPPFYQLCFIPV
How it was run: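 Signal: luciferase luminescence reporting luciferin produced by CYP2C9. Conditions: 10nM enzyme, Luciferin-H 100uM at KM, 25mM KPO4, 37C, 60 min NADPH-driven reaction. Reference: 57uM sulphaphenazole as 100% inhibition.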

[10] = molecular target: Cytochrome P450 3A4 (Homo sapiens) (UniProt P08684); test: qHTS Assay for Activators of Cytochrome P450 3A4 (AID 885; active means well fitted curve in the direction sought with a large enough effect; an effect the other way counts as inactive or inconclusive; further: nearly all actives have a fitted effect of over 65% in size); settings: recombinant CYP3A4, Luciferin-PPXE luminescence, 60 min; series mostly up to 11.4 µM
Sequence of Cytochrome P450 3A4 (Homo sapiens) (P08684 whole entry, looked up): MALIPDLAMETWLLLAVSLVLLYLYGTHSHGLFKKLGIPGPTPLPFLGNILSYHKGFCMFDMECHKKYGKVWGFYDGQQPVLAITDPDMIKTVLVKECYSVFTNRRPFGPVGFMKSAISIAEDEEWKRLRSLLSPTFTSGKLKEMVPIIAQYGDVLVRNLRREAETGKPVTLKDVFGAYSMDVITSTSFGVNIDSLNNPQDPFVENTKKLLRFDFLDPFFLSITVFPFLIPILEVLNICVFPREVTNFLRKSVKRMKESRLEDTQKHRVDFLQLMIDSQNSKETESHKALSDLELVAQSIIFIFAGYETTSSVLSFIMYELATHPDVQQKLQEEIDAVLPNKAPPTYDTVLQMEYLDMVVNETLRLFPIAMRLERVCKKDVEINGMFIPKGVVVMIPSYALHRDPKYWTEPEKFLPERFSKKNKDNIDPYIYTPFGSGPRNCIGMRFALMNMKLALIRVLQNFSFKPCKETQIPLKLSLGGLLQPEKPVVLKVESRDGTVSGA
How it was run: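 Signal was normalized against complete inhibition by 57 uM ketoconazole. The reaction used 20nM CYP3A4 with 25uM Luciferin-PPXE, 10-min compound preincubation and a 60-min NADPH-supported step at RT.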

[11] = molecular target: Cytochrome P450 2C19 (Homo sapiens) (UniProt P33261); test: qHTS Assay for Inhibitors and Substrates of Cytochrome P450 2C19 (AID 899; active means well fitted curve in the direction sought with a large enough effect; an effect the other way counts as inactive or inconclusive; further: on the % scale 0 is the no-effect control and ±100 the full control effect; nearly all actives have a fitted effect of over 60% in size); settings: recombinant CYP2C19, luciferin-H EGE luminescence; series mostly up to 11.4 µM
Sequence of Cytochrome P450 2C19 (Homo sapiens) (P33261 whole entry, looked up): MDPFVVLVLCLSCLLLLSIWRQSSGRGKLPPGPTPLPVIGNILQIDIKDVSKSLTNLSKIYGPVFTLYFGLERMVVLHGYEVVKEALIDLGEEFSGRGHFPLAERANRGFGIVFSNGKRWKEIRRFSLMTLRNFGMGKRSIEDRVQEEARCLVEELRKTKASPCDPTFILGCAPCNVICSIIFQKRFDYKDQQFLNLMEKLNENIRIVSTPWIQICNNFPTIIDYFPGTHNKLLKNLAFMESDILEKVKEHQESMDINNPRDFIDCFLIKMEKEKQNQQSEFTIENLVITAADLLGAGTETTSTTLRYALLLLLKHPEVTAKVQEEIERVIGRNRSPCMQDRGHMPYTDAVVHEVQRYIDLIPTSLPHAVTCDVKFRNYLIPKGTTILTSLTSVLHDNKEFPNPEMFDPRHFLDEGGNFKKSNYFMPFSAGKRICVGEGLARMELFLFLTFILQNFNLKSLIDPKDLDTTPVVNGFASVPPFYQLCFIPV
How it was run: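 Signal comes from luciferase acting on luciferin released by CYP2C19-mediated hydroxylation of Luciferin-H EGE, 10uM (KM). Assay mix: 5nM enzyme, 50mM KPO4; 60 min at 37C with NADPH regeneration. Data normalized against 57uM ketoconazole.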

CN(C)c1ccc2nc3c(C(=O)O)cc(=O)c(O)c-3oc2c1
inactive: Potency [1] > 11.4 µM | activity change, negative = inhibition [2] -7.19% | activity change, negative = inhibition [3] 4.18% | activity, negative = inhibition [4] -14.8% | Potency [5] > 46 µM | Potency [6] > 9.22 µM | Potency [7] | Potency [8]

O=C(O)c1nnsc1-c1ccc(-c2snnc2C(=O)O)cc1
inactive: Potency [1] > 11.4 µM | activity change, negative = inhibition [2] -0.0507% | activity change, negative = inhibition [3] 18.7% | activity, negative = inhibition [4] -0.666% | Potency [5] > 46 µM | Potency [6] > 9.22 µM | Potency [7] | Potency [8]

COC(=O)c1cc(=O)[nH]c(=O)[nH]1
inactive: Potency [1] > 11.4 µM | activity change, negative = inhibition [2] 9.08% | activity change, negative = inhibition [3] 1.11% | activity, negative = inhibition [4] -3.43% | Potency [5] > 46 µM | Potency [6] > 9.22 µM | Potency [7] | Potency [8]

CC(C)c1cc(CN(C)C)c(O)c(C(C)(C)C)c1
inactive: Potency [1] > 11.4 µM | activity change, negative = inhibition [2] 1.46% | activity change, negative = inhibition [3] -5.67% | activity, negative = inhibition [4] -8.11% | Potency [5] > 46 µM | Potency [6] > 9.22 µM | Potency [7] | Potency [8]

CC(C)=N[C@H](C(=O)O)C(C)(C)S
inactive: Potency [1] > 11.4 µM | activity change, negative = inhibition [2] 10% | activity change, negative = inhibition [3] 3.46% | activity, negative = inhibition [4] 6.64% | Potency [5] > 46 µM | Potency [6] > 9.22 µM | Potency [7] | Potency [8]

O=C(O)c1cccc(C[C@H](Br)C(=O)O)c1
inactive: Potency [1] > 11.4 µM | activity change, negative = inhibition [2] 3.81% | activity change, negative = inhibition [3] 14.3% | activity, negative = inhibition [4] 9.47% | Potency [5] > 46 µM | Potency [6] > 9.22 µM | Potency [7] | Potency [8]

N#CC(=NCCO)C1=C(O)c2ccccc2C1=O
inactive: Potency [1] > 11.4 µM | activity change, negative = inhibition [2] -1.5% | activity change, negative = inhibition [3] 17.6% | activity, negative = inhibition [4] 10.7% | Potency [5] > 46 µM | Potency [6] > 9.22 µM | Potency [7] | Potency [8]

O=C(O)[C@H]1O[C@H]1C(=O)O
inactive: Potency [1] > 11.4 µM | activity change, negative = inhibition [2] 7.85% | activity change, negative = inhibition [3] -1.75% | activity, negative = inhibition [4] 2.71% | Potency [5] > 46 µM | Potency [6] > 9.22 µM | Potency [7] | Potency [8]

O=C1c2cccc([N+](=O)[O-])c2C(=O)N1c1ncn[nH]1
inactive: Potency [1] > 11.4 µM | activity change, negative = inhibition [2] -5.78% | activity change, negative = inhibition [3] 7.45% | activity, negative = inhibition [4] 4.03% | Potency [5] > 46 µM | Potency [6] > 9.22 µM | Potency [7] | Potency [8] | Potency [9] | Potency [10] | Potency [11]

O=S(=O)(c1cccc(C(F)(F)F)c1)N1c2ccccc2-n2cccc2[C@H]1c1cccnc1
inactive: Potency [1] > 11.4 µM | activity change, negative = inhibition [2] -23.2% | activity change, negative = inhibition [3] -6.39% | activity, negative = inhibition [4] -6.23% | Potency [5] > 46 µM | Potency [6] > 9.22 µM | Potency [7] | Potency [8]

O=C(O)[C@@H](Br)[C@@H](Br)c1ccccc1[N+](=O)[O-]
inactive: Potency [1] > 11.4 µM | activity change, negative = inhibition [2] 3.89% | activity change, negative = inhibition [3] 10.2% | activity, negative = inhibition [4] -0.793% | Potency [5] > 46 µM | Potency [6] > 9.22 µM | Potency [7] | Potency [8]

COc1c(NC(C)=O)c2ccccc2c2ccccc12
inactive: Potency [1] > 11.4 µM | activity change, negative = inhibition [2] -1.26% | activity change, negative = inhibition [3] -6.36% | activity, negative = inhibition [4] 1.8% | Potency [5] > 46 µM | Potency [6] > 9.22 µM | Potency [7] | Potency [8] | Potency [9]

Cc1cc(Cl)ccc1Nc1sc(C(=O)c2cc3cc(Cl)ccc3o2)c(N)c1C#N
active: Potency [9] 1.26 µM
inactive: Potency [1] > 11.4 µM | activity change, negative = inhibition [2] -2.93% | activity change, negative = inhibition [3] 14.9% | activity, negative = inhibition [4] -13.7% | Potency [5] > 46 µM | Potency [6] > 9.22 µM | Potency [7] | Potency [8]

COc1ccc(-c2nc3cnc(Oc4ccccc4)nc3n(C3CC3)c2=O)cc1
inactive: Potency [1] > 11.4 µM | activity change, negative = inhibition [2] -23.1% | activity change, negative = inhibition [3] 15.1% | activity, negative = inhibition [4] 4.9% | Potency [5] > 9.22 µM | Potency [6] > 46 µM | Potency [7] | Potency [8] | Potency [10]

O=C1c2ccccc2C(=O)N1c1ccc(Cc2ccc(N3C(=O)c4ccccc4C3=O)cc2)cc1
inactive: Potency [1] > 11.4 µM | activity change, negative = inhibition [2] -0.978% | activity change, negative = inhibition [3] 8.54% | activity, negative = inhibition [4] -2.37% | Potency [5] > 46 µM | Potency [6] > 9.22 µM | Potency [7] | Potency [8]

CC(C)[C@@H]1O[C@H](/C=C\c2ccccc2)OCC1(C)C
inactive: Potency [1] > 11.4 µM | activity change, negative = inhibition [2] -2.98% | activity change, negative = inhibition [3] 26.7% | activity, negative = inhibition [4] 8.84% | Potency [5] > 46 µM | Potency [6] > 9.22 µM | Potency [7] | Potency [8] | Potency [10]
